Platelet DG rel = inhibitors of platelet dense granule secretion, primary screen, cell-based, MLPCN, human platelets | human platelet-rich plasma, SFLLRN dense granule ATP release, luminescence | inhibition, %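 (compounds screened at 7.5 µM in platelet-rich plasma)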 | actives 0.22% (n = 300,000);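 active = mean replicate score, as percent of positive control, at or above 50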
SENP8 block-1 = human SENP8 protease inhibitors, primary screen, biochemical, fluorescence, Nedd8 protein substrate, uHTS. recombinant SENP8. AID 602440, 2012. inhibition, % at 20 µM. actives 0.64% (n = 360,000). Sentrin-specific protease 8 (Homo sapiens), Q96LD8; in the data active = inhibition mostly above about 40%, no sharp cut-off; inactive = mostly below about 27%
Target sequence (Q96LD8 whole entry, looked up): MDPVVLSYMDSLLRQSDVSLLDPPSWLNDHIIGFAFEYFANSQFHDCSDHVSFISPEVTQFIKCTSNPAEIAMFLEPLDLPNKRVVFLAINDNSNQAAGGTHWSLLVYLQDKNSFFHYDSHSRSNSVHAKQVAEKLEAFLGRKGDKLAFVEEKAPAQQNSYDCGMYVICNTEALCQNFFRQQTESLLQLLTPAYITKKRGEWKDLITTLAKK
SENP6 block = SENP6 protease inhibitors, primary screen, biochemical, luminescence, uHTS | AID 2599, 2010 | actives 1.8% (n = 330,000) | Recombinant SENP6 catalytic domain, aminoluciferin luminescence | inhibition, % at 10 µM;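 active = inhibition above about 50% at the single tested dose, limit read from the data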
HSP90 refold inh = HSP90 inhibitors, primary screen, cell lysate, luminescence. Heat shock protein HSP 90 (rabbit reticulocyte lysate; luciferase refolding). Rabbit reticulocyte lysate, luciferase refolding luminescence, 3 h. inhibition, % at 5.6 µM. actives 0.91% (n = 290,000). AID 1789, 2009;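 active = inhibition above the screen-wide mean plus 3 SD, computed separately per campaign, cut at about 16% in these data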;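 note: inhibitors lower the luminescence because luciferase stays unfolded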
SENP7 inh = SENP7 protease inhibitors, primary screen, biochemical, luminescence, uHTS; Sentrin-specific protease 7 (Homo sapiens), Q9BQF6; recombinant SENP7, Z-RLRGG-aminoluciferin luminescence, 40 min; inhibition, % at 5 µM; actives 1.5% (n = 330,000); AID 434973, 2010;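 active = inhibition above about 50% at the single test dose, limit read from the data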
Target sequence (Q9BQF6 706-1050 limits assumed): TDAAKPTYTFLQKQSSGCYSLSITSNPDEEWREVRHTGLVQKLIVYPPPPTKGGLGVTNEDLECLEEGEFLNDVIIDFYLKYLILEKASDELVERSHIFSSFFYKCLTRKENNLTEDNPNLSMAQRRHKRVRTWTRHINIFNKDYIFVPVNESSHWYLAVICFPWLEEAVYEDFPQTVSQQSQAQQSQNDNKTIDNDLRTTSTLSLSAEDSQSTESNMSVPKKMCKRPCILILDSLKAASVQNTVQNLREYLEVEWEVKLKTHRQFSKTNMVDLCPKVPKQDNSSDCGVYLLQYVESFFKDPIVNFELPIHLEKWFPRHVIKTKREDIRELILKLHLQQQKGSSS
SENP8 block-2 = SENP8 protease inhibitors, primary screen, biochemical, luminescence | purified SENP8, Z-RLRGG-aminoluciferin cleavage | inhibition, % at 10 µM | actives 1.2% (n = 330,000); in the data active = inhibition above about 50%
Large screens that a line does not name were inactive. Sampled rows, rich in hits. Any-hit rate of the full collection: about 2.8%.

CCCN(Cc1nnc(-c2ccccc2Cl)o1)C(=O)c1oc2ccccc2c1C	none (no result: HSP90 refold inh)
N#Cc1cc2c(nc1SCC(N)=O)CCCCC2	none
Nc1[nH]n2c(=O)c3c(nc2c1N=Nc1ccc(Cl)cc1)CCCC3	SENP8 block-1 45
O=C(Nc1ccc(Br)cc1F)c1ccc2nsnc2c1	none
CCOC(=O)c1ccc(N=Nc2c(C)c(C#N)c(O)[nH]c2=O)cc1	SENP6 block 92.1, SENP7 inh 97.8, SENP8 block-2 93.9
O=C(c1cccs1)N1C[C@H](O)[C@@H](n2cc(C3CC3)nn2)C[C@@H]1c1ccccc1	none (no result: Platelet DG rel, SENP6 block, HSP90 refold inh, SENP7 inh, SENP8 block-2)
Cc1ccc(C(=O)COC(=O)c2cccc(O)c2)s1	SENP6 block 93, SENP7 inh 95, SENP8 block-2 83 (no result: Platelet DG rel, HSP90 refold inh)
COc1ccc(N=Nc2c(N)nn(C)c2N)cc1	SENP8 block-1 51.3 (no result: Platelet DG rel, SENP6 block, HSP90 refold inh, SENP7 inh, SENP8 block-2)
Cc1ccc(N=Nc2c(C)[nH]n(-c3ccccc3)c2=O)cc1Br	none
COc1cccc(NC(=O)c2cc3cccc(OC)c3o/c2=N\O)c1	SENP7 inh 82 (no result: SENP8 block-1)
NC(=O)C1CCN(c2ccc3c(c2)S(=O)(=O)c2ccccc2C3=O)CC1	none (no result: HSP90 refold inh)
COc1ccc(-c2cc3nc[nH]c(=O)c3s2)cc1	none
CCOCCCNC(=O)C(NC(=O)c1ccccc1O)c1ccc(Cl)cc1 (stereo unspecified)	none
C[C@H](NC(=O)c1cccc([N+](=O)[O-])c1)C(=O)OCC(=O)c1ccccc1Br	none (no result: Platelet DG rel, HSP90 refold inh)
CCOC(=O)C1CCN(C(=O)CCc2nnc3ccc(NCc4ccco4)nn23)CC1	Platelet DG rel 70.4
CCOc1cc(/C=N/NC(N)=O)cc(Br)c1OCC(=O)Nc1cccc2ccccc12	none
Cc1ccc(-n2c(C)cc(/C=c3/sc4nc5ccccc5n4c3=O)c2C)cc1	Platelet DG rel 61 (no result: SENP8 block-1)
CC(=O)N1C=Cc2c(c(C)c3c([nH]c4ccccc43)c2C)C1	none (no result: Platelet DG rel, SENP8 block-1, SENP6 block, SENP7 inh, SENP8 block-2)
O=C1NN(c2ccccc2)C(=O)/C1=C\c1cccc(OC(=O)c2cccs2)c1	SENP8 block-1 44
CCOC(=O)c1sc(NC(=S)NC(=O)c2ccc(OC)cc2)nc1C	HSP90 refold inh 16
CCC(COC(=O)c1ccccc1)Oc1cc(NCc2ccccc2)c2ncn(C(C)C)c2c1 (stereo unspecified)	SENP8 block-1 43.9 (no result: Platelet DG rel, HSP90 refold inh)
COc1ccc(S(=O)(=O)NCC(c2cccnc2)N2CCN(C)CC2)cc1C (stereo unspecified)	Platelet DG rel 74
O=C(Oc1ccc(Br)cc1C(=S)N1CCCCC1)c1cc([N+](=O)[O-])cc([N+](=O)[O-])c1	SENP8 block-1 44
CCOC(=O)c1c2c(n(C)c1COC)C(=O)C(=O)c1ccc(Br)cc1-2	SENP6 block 96.0, SENP7 inh 94.7, SENP8 block-2 96.8 (no result: SENP8 block-1)
CCOc1ccc(N2C(=O)CC(Sc3nc4ccc(OCC)cc4s3)C2=O)cc1 (stereo unspecified)	Platelet DG rel 56
CC(C(=O)Nc1ccc(O)cc1C(=O)O)N1C(=O)/C(=C\c2cccs2)SC1=S (stereo unspecified)	SENP8 block-1 61.5
CCCNC(=O)c1noc2c1CCc1ccccc1-2	none
COc1ccc(-c2cn3c(C)c(C(=O)N4CCc5ccccc5C4)sc3n2)cc1	HSP90 refold inh 19
CC(Nc1cccc2ccccc12)C(=O)N/N=C/c1ccc([N+](=O)[O-])cc1 (stereo unspecified)	SENP6 block 81
Cc1occc1C(=O)N/N=C/c1ccc2c(c1)OCO2	Platelet DG rel 125.6, SENP6 block 100.2, SENP7 inh 98.9, SENP8 block-2 95.6
CC(C)C[C@H](NC(=O)C1CC(=O)N(c2ccc3c(c2)OCCO3)C1)C(=O)N1CCCCC1 (stereo partly specified)	none
Cc1ccc(SCn2nnc3ccccc3c2=O)c(C)c1	none
CC(C)Cc1csc(NC(=O)c2ccccc2Cl)c1C(=O)O	none
COc1ccc(NC(C)c2cc(Cl)ccc2O)cc1 (stereo unspecified)	SENP8 block-1 47.0
O=C(O)c1ccc(NC2=C(n3nnc4ccccc43)C(=O)c3ccccc3C2=O)cc1	SENP8 block-1 55
COc1ccc(N2CCN(C(=O)c3cc(S(=O)(=O)N4CCCCCC4)ccc3OC)CC2)cc1	none (no result: Platelet DG rel, HSP90 refold inh)
CCOc1cc(/C=N/NC(N)=O)cc(Br)c1OCC(=O)Nc1ccccc1C	Platelet DG rel 98.5
O=C(Oc1ccc[nH]c1=O)c1ccccc1	none (no result: Platelet DG rel, SENP6 block, HSP90 refold inh, SENP7 inh, SENP8 block-2)
C=CCN1C(=O)/C(=C/c2ccc(OC(C)=O)c(OCC)c2[N+](=O)[O-])SC1=S	SENP8 block-1 65 (no result: SENP6 block, SENP7 inh, SENP8 block-2)
Nc1ccc2ncccc2c1	none
COc1ccc(CCNC(=O)c2ccc3c(c2)SC2=NS(=O)(=O)CCN23)cc1	Platelet DG rel 76.7
COc1ccc(CC2=C(O)c3ccccc3C(=O)C2=O)cc1	SENP8 block-1 68
NNC(=O)C1CC(O)CN1S(=O)(=O)c1ccc2ccccc2c1 (stereo unspecified)	none (no result: Platelet DG rel, HSP90 refold inh)
CCOC(=O)[C@@H]1[C@H]2COc3ccc(Br)cc3[C@@H]2N2C(=O)N(c3ccc(C(F)(F)F)cc3)C(=O)[C@@]12C	none
Cc1cc(C(=O)Nc2ccc3c(c2)OCCO3)co1	none
CN1CCN(c2ccc(-c3ccc4ccccc4n3)cc2)CC1	Platelet DG rel 79.3, HSP90 refold inh 89.4 (no result: SENP6 block, SENP7 inh, SENP8 block-2)
C=CCS/C(N)=N\N=C\c1cc(Br)cc([N+](=O)[O-])c1O	none
Cc1ccc(-c2csc3ncnc(NCCC(=O)O)c23)cc1C	none
COc1ccc(C(=O)c2coc3c2C(=O)C(=O)c2ccccc2-3)cc1	SENP8 block-1 83
Cc1ccc(C)c(Cn2nc(-c3cc(C)ccc3C)ccc2=O)c1	none
Cc1ccc(N2Cc3ccccc3C2=S)cc1	SENP6 block 54, SENP7 inh 59
CCOc1ccc(N(CC(=O)NCc2ccco2)C(=O)CCC(=O)Nc2ccccn2)cc1	none
COc1cc(OC)cc(-c2cc3nc(C)c(CCC(=O)O)c(C)n3n2)c1	HSP90 refold inh 25 (no result: Platelet DG rel, SENP6 block, SENP7 inh, SENP8 block-2)
COc1ccc(CC(NC(C)=O)C(=O)NC2CCN(S(=O)(=O)c3ccccc3)CC2)c(OC)c1 (stereo unspecified)	HSP90 refold inh 16.7
CCC(C(=O)NCc1ccccc1)n1c(CSCCOc2ccccc2)nc2ccccc21 (stereo unspecified)	none (no result: Platelet DG rel, SENP6 block, HSP90 refold inh, SENP7 inh, SENP8 block-2)
Nc1[nH]n2c(=O)c3c(nc2c1N=Nc1ccccc1)CCCC3	SENP8 block-1 53
Cc1cccc(NC(=O)CSc2nc3nc(C)cc(C)n3n2)c1	none
